Data published in PubChem BioAssay AID504333 (National Center for Advancing Translational Sciences (NCATS), 2011).
Screen size: about 360,000 compounds; about 16,000 (4.4%) were called active. About 9% were inconclusive and are not listed. For the sample, actives were picked, then their nearest neighbours and some compounds at random. Unmarked numbers belong to inactive results. Calls follow the shape of the dose curve; as a rule, active = well fitted inhibition curve with a large enough effect; inconclusive = small, poorly fitted or top-dose-only effect; inactive = no such curve, though single readings can be large or run the other way.
% is scaled to controls: 0 for no effect and ±100 for the full control effect; potency is read from the fitted curve at half-maximal effect.
Also: nearly all actives have a fitted effect of over 60% in size.

Each compound was assayed against Bromodomain adjacent to zinc finger domain protein 2B (Homo sapiens) (UniProt Q9UIF8) (assay: qHTS Assay for Inhibitors of BAZ2B). Settings: AlphaScreen BAZ2B-H3K14Ac peptide displacement; series mostly up to 114 µM; activity change, negative = inhibition: at the top concentration.
Sequence of Bromodomain adjacent to zinc finger domain protein 2B (Homo sapiens) (Q9UIF8 whole entry, looked up, the tested form may be a part): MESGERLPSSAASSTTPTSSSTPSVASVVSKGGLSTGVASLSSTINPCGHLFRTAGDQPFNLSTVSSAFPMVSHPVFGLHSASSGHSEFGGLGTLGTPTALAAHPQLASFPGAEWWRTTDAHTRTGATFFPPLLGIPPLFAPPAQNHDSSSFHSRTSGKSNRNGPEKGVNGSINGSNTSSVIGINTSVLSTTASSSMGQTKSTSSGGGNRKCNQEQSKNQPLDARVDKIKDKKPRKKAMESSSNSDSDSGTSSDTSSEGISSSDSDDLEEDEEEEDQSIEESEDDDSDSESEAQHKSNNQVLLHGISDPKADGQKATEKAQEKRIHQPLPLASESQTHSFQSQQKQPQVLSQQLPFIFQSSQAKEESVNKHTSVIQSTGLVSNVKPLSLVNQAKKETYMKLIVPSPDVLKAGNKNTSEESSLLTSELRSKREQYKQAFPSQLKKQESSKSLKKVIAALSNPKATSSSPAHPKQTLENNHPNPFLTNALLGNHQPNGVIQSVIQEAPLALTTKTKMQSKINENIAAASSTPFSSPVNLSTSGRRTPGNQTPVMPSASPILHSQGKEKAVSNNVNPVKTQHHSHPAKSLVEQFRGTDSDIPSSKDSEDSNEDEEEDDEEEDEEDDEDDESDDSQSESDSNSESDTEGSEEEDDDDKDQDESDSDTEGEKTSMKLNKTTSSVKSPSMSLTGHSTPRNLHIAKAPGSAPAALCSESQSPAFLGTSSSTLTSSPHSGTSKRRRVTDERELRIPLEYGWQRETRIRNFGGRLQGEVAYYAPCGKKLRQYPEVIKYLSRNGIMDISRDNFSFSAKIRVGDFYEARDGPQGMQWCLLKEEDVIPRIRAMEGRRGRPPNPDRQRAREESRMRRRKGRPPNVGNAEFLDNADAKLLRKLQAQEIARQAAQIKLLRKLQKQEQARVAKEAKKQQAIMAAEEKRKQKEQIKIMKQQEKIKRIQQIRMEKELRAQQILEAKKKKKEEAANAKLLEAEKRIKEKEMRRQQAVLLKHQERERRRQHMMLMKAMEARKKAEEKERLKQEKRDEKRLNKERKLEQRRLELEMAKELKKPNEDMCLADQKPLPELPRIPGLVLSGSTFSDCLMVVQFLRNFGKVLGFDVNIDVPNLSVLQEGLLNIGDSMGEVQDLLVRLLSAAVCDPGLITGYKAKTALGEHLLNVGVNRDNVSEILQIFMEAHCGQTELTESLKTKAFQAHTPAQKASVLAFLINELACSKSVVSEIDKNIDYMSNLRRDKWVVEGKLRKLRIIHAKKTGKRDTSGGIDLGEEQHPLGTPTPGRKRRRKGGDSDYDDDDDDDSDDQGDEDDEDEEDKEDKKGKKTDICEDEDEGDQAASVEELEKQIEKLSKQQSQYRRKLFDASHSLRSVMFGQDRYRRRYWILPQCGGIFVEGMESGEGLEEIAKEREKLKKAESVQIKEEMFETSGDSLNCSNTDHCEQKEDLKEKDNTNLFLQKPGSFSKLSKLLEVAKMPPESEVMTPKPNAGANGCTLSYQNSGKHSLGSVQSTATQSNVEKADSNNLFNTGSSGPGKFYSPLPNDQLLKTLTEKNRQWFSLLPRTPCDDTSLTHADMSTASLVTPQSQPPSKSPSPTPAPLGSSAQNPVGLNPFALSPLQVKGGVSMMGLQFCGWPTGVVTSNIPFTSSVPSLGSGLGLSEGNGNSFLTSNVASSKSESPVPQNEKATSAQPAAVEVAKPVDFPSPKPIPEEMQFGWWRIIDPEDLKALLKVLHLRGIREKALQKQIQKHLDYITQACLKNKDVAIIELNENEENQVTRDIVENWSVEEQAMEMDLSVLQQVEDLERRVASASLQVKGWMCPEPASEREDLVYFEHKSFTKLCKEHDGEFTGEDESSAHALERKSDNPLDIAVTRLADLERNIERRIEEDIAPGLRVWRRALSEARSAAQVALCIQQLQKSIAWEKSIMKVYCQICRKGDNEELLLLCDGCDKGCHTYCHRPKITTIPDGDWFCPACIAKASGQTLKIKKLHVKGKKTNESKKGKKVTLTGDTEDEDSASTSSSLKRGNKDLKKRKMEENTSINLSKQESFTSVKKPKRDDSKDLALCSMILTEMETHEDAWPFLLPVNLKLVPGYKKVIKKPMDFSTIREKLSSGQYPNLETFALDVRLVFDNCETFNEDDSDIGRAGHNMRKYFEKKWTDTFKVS
Summary of the method: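 AlphaScreen displacement: compounds (up to 110uM) incubated 30 min at room temperature with a preformed 50 nM BAZ2B/50 nM biotinylated H3K14Ac peptide complex in PBS pH 7.4 with Tween-20. Donor and acceptor beads at 10 ug/mL final added, 20 min light-protected before reading.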
`Cc1ccc(C2c3[nH]c4ccccc4c3CCN2C(=O)c2cccc(C)c2)cc1` (stereo not drawn) was tested, and the “activity change, negative = inhibition” value was -1.99%. `CCOc1ccc(C2CC(=O)c3c([nH]c(C(=O)OCc4ccccc4)c3C)C2)cc1` (stereo not drawn) was tested, and the “activity change, negative = inhibition” value was -5.29%. `CC(=O)c1ccc(N2CCN(C(=O)CCc3ccccc3)CC2)cc1` was tested, and the “activity change, negative = inhibition” value was 8.19% [at 0.457 µM]. For `O=C(NCCN1C(=O)S/C(=C\c2cccnc2)C1=O)c1cccc(OC(F)F)c1`, the “activity change, negative = inhibition” value was 4.16%. In the case of `Cc1ccc(OCCCCN2CCCCC2)c(Br)c1`, the Potency is reported as 50.1 µM (active). With `COc1ccc(S(=O)(=O)/N=C2\C=C(NS(=O)(=O)c3ccccc3)C(=O)c3ccccc32)cc1` the Potency was 10 µM (active). `Cc1ccccc1-n1c(=O)c2ccccc2n(Cc2ccc(F)cc2)c1=O` was tested, and the “activity change, negative = inhibition” value was 0.401%. For `Cc1cc(C)cc(NC(=S)NCc2ccc(F)cc2)c1`, the “activity change, negative = inhibition” value was -0.9%. In the case of `Cc1ccc(C(=O)Nc2ccc3c(c2)OCO3)cc1S(=O)(=O)N1CCCCC1`, the “activity change, negative = inhibition” value is reported as -34.2%. With `COc1ccc(Cn2ccnc2SCC(=O)NCc2ccco2)cc1` the “activity change, negative = inhibition” value was -14.3%. In the case of `Cc1cccc(CCNC(=O)c2ccc3c(c2)nc2n3CCC(C)C2)c1` (stereo not drawn), the “activity change, negative = inhibition” value is reported as 1.78%. In the case of `O=C(CNS(=O)(=O)c1cccs1)N1CCN(c2ccccc2Cl)CC1`, the “activity change, negative = inhibition” value is reported as 0.355%. In the case of `CCCN1CCN(CCCNC(=O)c2ccc3nc(Cc4ccccc4)oc3c2)CC1`, the “activity change, negative = inhibition” value is reported as -14.6%. `Cc1ccc(N=C2NC(=O)/C(=C/C=C/c3ccco3)S2)cc1C` was tested, and the Potency was 44.7 µM (active). With `COc1cccc(NC(=O)CSC2=Nc3ccccc3C3=NC(CC(=O)NC4CCCCC4)C(=O)N23)c1` (stereo not drawn) the “activity change, negative = inhibition” value was -0.823%. With `Cc1ccc2oc3c(c(=O)c2c1)C(c1ccc([N+](=O)[O-])cc1)N(CCCN1CCOCC1)C3=O` (stereo not drawn) the “activity change, negative = inhibition” value was -0.558%. `Cc1nnc(N/N=C/C2CC=CCC2)[nH]c1=O` (stereo not drawn) was tested, and the “activity change, negative = inhibition” value was -7.79%. In the case of `CCN(CC)CCC(c1cc(OC)c(OC)c(OC)c1)c1c(OC)cc(OC)c2c(-c3ccccc3)cc(=O)oc12` (stereo not drawn), the “activity change, negative = inhibition” value is reported as -14.6%. In the case of `Cc1cccc(N2CCN(C(=O)c3ccccc3NC(=O)C3CCCCC3C(=O)O)CC2)c1` (stereo not drawn), the “activity change, negative = inhibition” value is reported as -2.25%. With `CSc1nc(-c2ccco2)nn1C(=O)CCc1ccccc1` the “activity change, negative = inhibition” value was -5.3%. `Cn1cc(Cl)c(C(=O)NNC(=S)Nc2cccc(Cl)c2)n1` was tested, and the “activity change, negative = inhibition” value was 2.35%. For `COc1ccc(-c2noc(CCC(=O)N(C)c3ccccc3C)n2)cc1`, the “activity change, negative = inhibition” value was 6.51%. In the case of `Cc1cc(C)cc(NC(c2nnc(-c3cccc(F)c3)o2)c2ccc(F)cc2Cl)c1` (stereo not drawn), the “activity change, negative = inhibition” value is reported as -23.2%. With `CCOC(=O)c1ccc(NC(=O)Cc2cccs2)cc1` the “activity change, negative = inhibition” value was 4.75%. For `OCCNCc1cccc(OCc2ccccc2Cl)c1`, the “activity change, negative = inhibition” value was -19%. With `O=C(CN1C(=O)C2C3CCC(C3)C2C1=O)Oc1ccc2ccccc2c1` (stereo not drawn) the “activity change, negative = inhibition” value was 8.38%. For `CCCC(=O)Nc1cc(C(=O)NCc2ccc(OC)cc2)ccc1S(=O)(=O)c1ccc(Cl)cc1`, the “activity change, negative = inhibition” value was 7.79%. With `COCc1ccc(C(=O)N2CCc3c([nH]c4ccccc34)C2c2ccccn2)s1` (stereo not drawn) the Potency was 35.5 µM (active). For `Nc1nc(NCCCN2CCOCC2)nc(Nc2ccccc2)c1[N+](=O)[O-]`, the “activity change, negative = inhibition” value was -5.03%. For `COc1ccc(CC(=O)Nc2nc(-c3ccc(F)c(F)c3)cs2)cc1OC`, the “activity change, negative = inhibition” value was -16.6%. With `Cc1c(CCC(=O)O)c(=O)oc2cc(OCc3ccc(Br)cc3)ccc12` the “activity change, negative = inhibition” value was -16.1%. `Cc1ccc(OCCSc2nc(C)c(Cc3ccccc3)c(=O)[nH]2)cc1` was tested, and the “activity change, negative = inhibition” value was -2.49%. In the case of `Cc1ccccc1NC(=O)CN1C(=O)N/C(=C\c2cccn2-c2cccc(C(=O)O)c2)C1=O`, the Potency is reported as 20 µM (active). For `COCCN(Cc1ccco1)C(=O)Cn1ncc2c([nH]c3ccccc32)c1=O`, the “activity change, negative = inhibition” value was -17.6%. In the case of `Cc1ccc(-c2nc3ccccn3c2Nc2c(C)cccc2C)o1`, the Potency is reported as 28.2 µM (active). For `CCCCNc1ccc(-c2nc(-c3ccncc3)no2)cc1[N+](=O)[O-]`, the “activity change, negative = inhibition” value was -14.3%. For `O=C(CN1CCCCCC1)Nc1ccc(Br)cc1Br`, the “activity change, negative = inhibition” value was 18.9%. `COc1cccc(/C=C2\SC(=N)N(c3ccc(F)cc3)C2=O)c1` was tested, and the “activity change, negative = inhibition” value was -26.3%. For `COc1ccc(C(=O)/C=C/c2ccc(OC3CSC3)cc2)cc1`, the “activity change, negative = inhibition” value was -4.21%. `CCOc1cc(C)c(S(=O)(=O)NCc2ccccn2)cc1C` was tested, and the “activity change, negative = inhibition” value was -7.56%. With `CC(OC(=O)CN1C(=O)COc2ccccc21)C(=O)NCc1ccc(F)cc1` (stereo not drawn) the “activity change, negative = inhibition” value was 13.9%. With `CN(C)CCCN(C(=O)c1ccc(S(=O)(=O)N2CCCCCC2)cc1)c1nc2ccc(Br)cc2s1` the Potency was 28.2 µM (active). In the case of `CC(C)(C)c1ccc(S(=O)(=O)N2CCN(C(=O)c3cc(-c4ccc(Br)cc4)n[nH]3)CC2)cc1`, the “activity change, negative = inhibition” value is reported as -6.78%. With `CN=C1C=C/C(=N/N=c2\ccn(O)cc2C)C=C1C` the Potency was 35.5 µM (active). In the case of `Cc1ccc(-n2ccc(=O)c(C(=O)O)n2)cc1`, the “activity change, negative = inhibition” value is reported as 3.19%. In the case of `Cc1ccc(N(C)C(=O)C2CCN(S(=O)(=O)c3ccc4c(c3)CCCN4C(=O)C3CCC3)CC2)cc1`, the “activity change, negative = inhibition” value is reported as -3.01%. In the case of `Nc1ccc(S(=O)(=O)NC(=O)c2ccccc2)cc1`, the “activity change, negative = inhibition” value is reported as -4.92%. For `COc1ccc(N2CCN(C(=O)C3CCCN(C(=O)c4cc5sccc5n4C)C3)CC2)cc1` (stereo not drawn), the Potency was 39.8 µM (active). With `CCn1c2ccccc2c2cc(NC(=O)COc3ccc(C)cc3C)ccc21` the “activity change, negative = inhibition” value was 2.19%. In the case of `Cc1cc(F)ccc1S(=O)(=O)N1CCCOC1CNC(=O)C(=O)NCCC1=CCCCC1` (stereo not drawn), the “activity change, negative = inhibition” value is reported as 1.88%. `CN(C(=O)CSc1nnc(NC(=O)Nc2ccccc2)s1)c1ccccc1` was tested, and the “activity change, negative = inhibition” value was -3.45%. For `CC(=O)Nc1ccc2nc(SCCOc3cc(C)cc(C)c3)sc2c1`, the “activity change, negative = inhibition” value was -8.3%. `O=C(Nc1nnc(C2CC2)s1)c1ccccn1` was tested, and the Potency was 5.62 µM (active). `CC(C)(c1ccccc1)c1ccc(OCCN)cc1` was tested, and the “activity change, negative = inhibition” value was -0.871%. `CCN(CC)C(=O)N(CC)Cc1ccccc1` was tested, and the “activity change, negative = inhibition” value was 8.44%. `NC(=O)c1c(Nc2nc3c(F)cccc3s2)sc2c1CCCC2` was tested, and the “activity change, negative = inhibition” value was -17.7%. `COc1ccc(CCNC(=O)Cn2c(=O)cc(C(F)(F)F)c3c(C)nn(C)c32)c(OC)c1` was tested, and the “activity change, negative = inhibition” value was 2.29%. For `COc1ccc(NC(C)=O)cc1NC(=O)CN1CCN(c2ccc(F)cc2)CC1`, the “activity change, negative = inhibition” value was -18.2%. For `COc1ccc(C2NC(=O)c3ccccc3N2)cc1` (stereo not drawn), the “activity change, negative = inhibition” value was 1.81%. For `CCOC(=O)c1[nH]cnc1C(=O)NC1CCCCC1`, the Potency was 50.1 µM (active). With `CN=C1S/C(=C\c2c(OC)cc(OC)cc2OC)C(=O)N1C` the “activity change, negative = inhibition” value was -0.785%. In the case of `CCOc1ccc(CNC(=O)c2ccc(CS(=O)c3ccccc3)o2)cc1` (stereo not drawn), the “activity change, negative = inhibition” value is reported as -17.4%. In the case of `COc1ccc(Cn2cc(C(=O)c3ccc(C)cc3)c(=O)c3cc(OC)c(OC)cc32)cc1`, the “activity change, negative = inhibition” value is reported as -29.8%.
